# In PubChem BioAssay (NCI):
# This is part of a sample that, as a whole, favours compounds with a hit. Of some 83,000 tested, about 20% had one in any assay.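 Negative percent growth values reflect cell death: -40 means 40% of the cells present at the start died, and -100 means all died.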 Unmarked numbers belong to inactive results. The source made the active and inactive calls. How the source made its calls: active means growth percent below 10; inactive means the rest.
# Experiments:
# Test in all cases: NCI-60 one-dose screen, 48 h (100 = growth as untreated, 0 = no growth, -100 = all killed)
# Conditions in all cases: 10 µM
# [1] = test system: SR leukemia
# [2] = test system: RPMI-8226 leukemia
# [3] = test system: OVCAR-8 ovarian
# [4] = test system: OVCAR-5 ovarian
# [5] = test system: OVCAR-4 ovarian
# [6] = test system: SK-OV-3 ovarian
# [7] = test system: IGROV1 ovarian
# [8] = test system: OVCAR-3 ovarian
# [9] = test system: HS 578T breast
# [10] = test system: NCI/ADR-RES ovarian
# [11] = test system: T-47D breast
# [12] = test system: MDA-MB-435 melanoma
# [13] = test system: SW-620 colon
# [14] = test system: MCF7 breast
# [15] = test system: HCT-116 colon
# [16] = test system: HCC-2998 colon
# [17] = test system: KM12 colon
# [18] = test system: BT-549 breast
Compound,growth [1],growth [2],growth [3] [%],growth [4] [%],growth [5] [%],growth [6] [%],growth [7],growth [8],growth [9] [%],growth [10],growth [11] [%],growth [12],growth [13],growth [14],growth [15],growth [16],growth [17],growth [18]
CCN(CC)CCOc1ccc2c(c1O)C(=O)c1ccccc1C2=O,63.5%,90.3%,62.4,104,85.5,77.6,97.3%,94.7%,84.6,72%,97.2,94.5%,67.9%,82.1%,44.9%,96.7%,98%,
O=C(CC(CC(=O)c1ccccc1)c1ccccc1O)c1ccccc1,92.9%,85.2%,95.9,96.9,91.2,94.5,101%,94.3%,86.6,92.1%,83,99.1%,96.7%,89.3%,88.5%,105%,99.8%,
O=C(CN1CCN(C(=O)c2ccccc2)CC1)Nc1ccccc1SCc1ccccc1,71%,68.3%,87.3,96.4,77.2,89.5,84.2%,91.5%,83.9,78.4%,37.7,94.3%,98.5%,86.4%,85.5%,,84.2%,68.1%
CN(C)CCOc1ccc(-c2nc3sccn3c2-c2ccnc(S(C)(=O)=O)n2)cc1,109%,89.6%,106,107,95.9,88.6,115%,115%,101,102%,110,107%,104%,90.2%,98.1%,,113%,118%
O=C(N/N=C/c1c(Cl)cccc1Cl)c1ccccc1Nc1cccc(C(F)(F)F)c1,70.8%,82.5%,103,105,99.1,107,74.9%,104%,85,100%,94.4,110%,96.2%,94.7%,,117%,,81.3%
C[C@]12CCC3c4ccc(O)cc4C[C@@H](CCCCCCCCCS(=O)CCCC(F)(F)C(F)(F)F)C3C1CC[C@@H]2O (stereo partly drawn),44.6%,62.5%,77.7,84.5,66.2,103,92.3%,88.4%,81.4,70.4%,41.2,88.8%,97.1%,15.9%,,87%,80.4%,86.1%
COc1cccc(C2C(C#N)=C(N)Oc3cc(N)ccc32)c1 (stereo not drawn),14.4%,19.6%,30.7,40.6,43.8,48.9,32.4%,-26.5% (active),22.1,-7.69% (active),10.4,-30.5% (active),18.7%,12.1%,23.2%,,24.6%,47.3%
COc1ccc2c(c1)OC(N)=C(C#N)C2c1cc(OC)c(OC)c(OC)c1 (stereo not drawn),4.02% (active),11.6%,14.6,39.3,39.8,50,7.64% (active),-39.8% (active),25.3,-24.3% (active),16.7,-16.7% (active),17.1%,13.3%,3.4% (active),,-10.3% (active),5.64% (active)
O=C1/C(=C/c2ccc3c(c2)OCO3)SC(=S)N1C1c2ccccc2Oc2ccccc21,84.1%,106%,98.9,96.5,102,107,90.6%,98.1%,90.9,95.4%,104,96.5%,103%,91.6%,,80.1%,96.6%,91.1%
CC[C@@H](C(=O)[C@H](C)[C@H](O)[C@@H](C)[C@H]1O[C@H]([C@@H](CC)C(=O)O)CC[C@H]1C)C1O[C@]2(C=C[C@@H](O)[C@]3(CC[C@@](C)([C@H]4CC[C@](O)(CC)[C@H](C)O4)O3)O2)[C@H](C)C[C@@H]1C (stereo partly drawn),22.5%,-7% (active),49.1,41.9,43.4,42.5,41.1%,25.8%,21.9,44%,25.5,-16.3% (active),24%,3.7% (active),22.2%,,24.5%,6.06% (active)
Cc1ccc(NCCNCC(C)(C)O)c2c(=O)c3ccc(Cl)cc3sc12,-31.2% (active),-12.9% (active),32.2,59.9,62.5,79.1,29.8%,-13.4% (active),50.4,45.9%,27.4,-84.5% (active),-80.1% (active),-73.2% (active),-61.6% (active),-52.8% (active),,
COc1cc2cc(Oc3ccc(NC(=O)Nc4ccc(C(F)(F)F)cc4)cc3)c(C)nc2cc1OC,59.6%,52.7%,37.8,92.9,49,38.8,71.9%,67%,70.9,64.1%,57.5,80.3%,75.3%,84.3%,,94.8%,64.4%,113%
O=C1CC(=O)N(C(=O)c2nn(-c3ccc(Cl)cc3)cc2O)N1,-31.9% (active),-8% (active),30.1,65.2,34.1,40.7,34.4%,-4.11% (active),121,33.6%,23.4,48.1%,59.9%,39.9%,22.1%,47.4%,46.5%,
COC1OC(COS(=O)OC)C(O)C(O)C1OS(=O)OC (stereo not drawn),80%,99.7%,114,90.5,116,104,97.7%,106%,102,98.1%,110,105%,103%,88.4%,105%,97.7%,98.5%,
CN1CCN(CCC(=O)Nc2cccc(-n3cc(-c4ccncc4)c(-c4ccc(Cl)c(O)c4)n3)c2)CC1,5.5% (active),19.9%,54.8,67.7,56,46.2,55.8%,14.4%,43.1,29.7%,62.9,-37.9% (active),20.9%,13.9%,19.1%,,31.2%,56.5%
CNS(=O)(=O)Oc1ccc(-c2sc3cc(OS(=O)(=O)NC)ccc3c2C(=O)c2ccc(OCCN3CCCCC3)cc2)cc1,27%,35.9%,86.6,88.3,69.8,76.1,85.6%,83.6%,58.9,71.4%,60.8,70%,65.1%,30.5%,,,80.2%,73.7%
COc1cc2cc(Oc3ccc(NC(=O)c4cc(C(F)(F)F)cc(C(F)(F)F)c4)cc3)c(C)nc2cc1OC,52.8%,17.7%,48.2,67.7,52.4,44.5,43.9%,15.2%,73.1,46.3%,86.7,49.1%,47.4%,29.5%,,73.9%,37.6%,52.4%
CCN1CC(CCN2CCOCC2)C(C(c2ccccc2)c2ccccc2)C1=O (stereo not drawn),94%,113%,99.9,110,113,115,127%,112%,104,98.8%,99.6,99.3%,106%,97.9%,114%,,117%,109%
